Here are results for 14 compounds from PubChem BioAssay (NCATS).

Holding throughout (experiment): qHTS profiling for inhibitors of Plasmodium falciparum proliferation (AID 504749); note: nearly all actives have a fitted effect of over 60% in size
Details in all cases: P. falciparum in erythrocytes, SYBR Green DNA, 72 h; series mostly up to 28.7 µM
For orientation: Quantitative high-throughput screening tests each substance at several concentrations.

One assay has as its system CP238. An outline of the steps:
(§1)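 Each compound contacts P. falciparum-infected red blood cells for 72 h at 37 C; lysis buffer (Tris, EDTA, saponin, Triton X, SYBR Green I) is added and fluorescence measured next morning; values normalized to controls.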

The next assay relates to CP247. The essentials:
as §1

Another assay has as its system CP250. The essentials:
as §1

In the next assay the test system is CP252. An outline of the steps:
as §1

For a further assay, the system named is CP256. The essentials:
as §1

The test system of a further assay is CP260. An outline of the steps:
as §1

The test system of a further assay is CP262. An outline of the steps:
as §1

A further assay deals with CP265. An outline of the steps: as §1
The next assay concerns CP266. The essentials: as §1
For a further assay, the system named is CP268. The essentials: as §1
The test system of a further assay is CP269. The essentials:
as §1

The subject of another assay is CP286. The essentials:
as §1

A further assay concerns CP291. The essentials:
as §1

Another assay deals with CP297. The essentials:
as §1

A further assay has as its system CP305. The essentials:
as §1

For another assay, the system named is CP315. An outline of the steps: as §1
For another assay, the system named is CP325. The essentials:
as §1

The subject of a further assay is CP329. An outline of the steps: as §1
The next assay deals with CP335. An outline of the steps:
as §1

The subject of a further assay is DFO2036. The essentials: as §1

Inconclusive results are not listed. Active and inactive are the calls of the source. Calls come from the whole dose curve; as a rule, active = well fitted inhibition curve with a large enough effect; inconclusive = small, poorly fitted or top-dose-only effect; inactive = flat fitted curve, though single readings scatter.
Potency is the fitted concentration of half-maximal effect.

As for `NCCCC[C@H](N[C@@H](CCc1ccccc1)C(=O)O)C(=O)N1CCC[C@H]1C(=O)O`, the Potency result with CP238, in the assay with CP247, in the assay on CP250, with CP252, with CP256 and in the assay on CP260 was “inactive” in each case. Moreover, the Potency result in the assay on CP262, in the assay with CP265, in the assay with CP266, in the assay with CP268, in the assay on CP269 and in the assay with CP286 was “inactive” in each case. The Potency result with CP291, in the assay with CP297, with CP305, in the assay with CP315, in the assay with CP325 and with CP329 was “inactive” throughout. Also, the Potency result in the assay with CP335 and in the assay with DFO2036 was “inactive” in each case.
As for `COc1cc(NS(C)(=O)=O)ccc1Nc1c2ccccc2nc2ccccc12`, the Potency was 4.47 µM (active) in the assay with CP238; 1.26 µM (active) in the assay with CP247; 1.58 µM (active) in the assay on CP250; 0.891 µM (active) in the assay on CP252; 1 µM (active) in the assay with CP256; 1 µM (active) in the assay on CP260. Moreover, the Potency was 3.79 µM (active) with CP262; 1 µM (active) in the assay with CP265; 5.36 µM (active) in the assay on CP266; 3.38 µM (active) in the assay on CP268; 4.78 µM (active) with CP269; 2 µM (active) with CP286. In addition, the Potency is 1.69 µM (active) in the assay on CP291; 4.78 µM (active) in the assay on CP297; 3.38 µM (active) with CP305; 6.75 µM (active) in the assay with CP315; 4.26 µM (active) with CP325; 4.78 µM (active) with CP329. Moreover, the results for the Potency with CP335 and in the assay on DFO2036 were 4.26 µM (active) and 2.82 µM (active), respectively.
Take `N[C@@H](Cc1cnc[nH]1)C(=O)O`: the Potency result in the assay on CP238, with CP247, with CP250, with CP252, with CP256 and in the assay with CP260 was “inactive” each time. Also, the Potency entry with CP262, with CP265, with CP266, in the assay on CP268, in the assay with CP269 and in the assay with CP286 was “inactive” throughout. Besides, the Potency entry in the assay with CP291, in the assay with CP297, in the assay on CP305, in the assay on CP315, in the assay with CP325 and in the assay with CP329 was “inactive” in each case. In addition, the Potency result in the assay with CP335 and in the assay with DFO2036 was “inactive” in each case.
In the case of `CCC(C(=O)OCCN(CC)CC)c1ccccc1` (centres undefined), the Potency entry in the assay with CP238, with CP247, in the assay on CP250, in the assay with CP252, in the assay on CP256 and in the assay with CP260 was “inactive” each time. Further, the Potency entry in the assay with CP262, in the assay with CP265, in the assay with CP266, with CP268, in the assay with CP269 and in the assay with CP286 was “inactive” each time. The Potency result in the assay on CP291, in the assay with CP297, with CP305, with CP315, in the assay on CP325 and with CP329 was “inactive” in each case. The Potency result with CP335 and with DFO2036 was “inactive” each time.
On to `NCCc1ccn[nH]1`, for which the Potency entry in the assay with CP238, in the assay on CP247, with CP250, with CP252, in the assay with CP256 and in the assay on CP260 was “inactive” each time. Moreover, the Potency result in the assay with CP262, with CP265, with CP266, in the assay with CP268, in the assay with CP269 and in the assay with CP286 was “inactive” each time. For the same compound, the Potency result with CP291, with CP297, with CP305, in the assay on CP315, with CP325 and in the assay with CP329 was “inactive” each time. For the same compound, the Potency entry with CP335 and in the assay on DFO2036 was “inactive” throughout.
On to `CCCCCCCCCCCCCCCC[N+](C)(C)CC`, for which the Potency with CP238 was 5.01 µM (active); in the assay on CP247, 4.47 µM (active); with CP250, 5.01 µM (active); in the assay with CP252 it was 5.01 µM (active); with CP256, 5.01 µM (active); in the assay with CP260, 2.82 µM (active). The Potency in the assay on CP262 was 4.78 µM (active); with CP265, 5.01 µM (active); with CP266 it was 13.5 µM (active); in the assay with CP268 it was 6.75 µM (active); in the assay on CP269 it was 4.26 µM (active); in the assay with CP286 it was 1.41 µM (active). Besides, the Potency is 4.78 µM (active) in the assay on CP291; 6.75 µM (active) with CP297; 6.01 µM (active) in the assay on CP305; 4.78 µM (active) in the assay with CP315; 6.01 µM (active) with CP325; 4.78 µM (active) with CP329. In addition, the Potency in the assay on CP335 is 4.78 µM (active); with DFO2036 it was 2.82 µM (active).
Regarding `C#C[C@]1(OC(C)=O)CC[C@H]2[C@@H]3CCC4=C[C@@H](OC(C)=O)CC[C@@H]4[C@H]3CC[C@@]21C`, the Potency entry in the assay on CP238, in the assay on CP247, in the assay with CP250, with CP252, with CP256 and with CP260 was “inactive” throughout. The Potency entry with CP262, in the assay with CP265, in the assay on CP266, with CP268, in the assay on CP269 and in the assay on CP286 was “inactive” throughout. The Potency entry with CP291, in the assay with CP297, in the assay with CP305, with CP315, in the assay on CP325 and with CP329 was “inactive” in each case. Also, the Potency entry in the assay on CP335 and with DFO2036 was “inactive” each time.
In the case of `CC(=O)Nc1c(I)cc(I)c(C(=O)O)c1I`, the Potency result in the assay on CP238, in the assay on CP247, in the assay with CP250, in the assay on CP252, in the assay on CP256 and with CP260 was “inactive” throughout. Further, the Potency result in the assay on CP262, in the assay with CP265, with CP266, with CP268, in the assay with CP269 and in the assay with CP286 was “inactive” in each case. The Potency entry with CP291, in the assay on CP297, with CP305, in the assay on CP315, with CP325 and in the assay with CP329 was “inactive” in each case. In addition, the Potency result in the assay on CP335 and in the assay on DFO2036 was “inactive” throughout.
Consider `CN1C2CCC1CC(OC(=O)c1c[nH]c3ccccc13)C2` (centres undefined), for which the Potency result in the assay on CP238, with CP247, in the assay on CP250, in the assay with CP252, in the assay on CP256 and in the assay on CP260 was “inactive” in each case. In addition, the Potency entry in the assay with CP262, with CP265, with CP266, with CP268, in the assay on CP269 and with CP286 was “inactive” each time. Also, the Potency result with CP291, in the assay on CP297, with CP305, in the assay on CP315, with CP325 and with CP329 was “inactive” throughout. Also, the Potency entry in the assay on CP335 and with DFO2036 was “inactive” throughout.
With `O=C(O)c1cc2cc(Cc3cccnc3)ccc2o1`, the Potency entry in the assay on CP238, with CP247, with CP250, in the assay on CP252, in the assay with CP256 and with CP260 was “inactive” in each case. Besides, the Potency result in the assay on CP262, in the assay on CP265, in the assay with CP266, with CP268, in the assay on CP269 and in the assay with CP286 was “inactive” in each case. For the same compound, the Potency entry in the assay with CP291, in the assay on CP297, in the assay on CP305, in the assay with CP315, in the assay on CP325 and in the assay with CP329 was “inactive” in each case. Also, the Potency entry in the assay with CP335 and in the assay on DFO2036 was “inactive” throughout.
Consider `COc1cc(C(=S)N2CCOCC2)cc(OC)c1OC`, for which the Potency result in the assay on CP238, with CP247, in the assay on CP250, with CP252, with CP256 and in the assay on CP260 was “inactive” each time. The Potency result in the assay with CP262, in the assay with CP265, in the assay on CP266, in the assay on CP268, with CP269 and with CP286 was “inactive” each time. Besides, the Potency result in the assay with CP291, with CP297, with CP305, with CP315, with CP325 and with CP329 was “inactive” in each case. Also, the Potency result in the assay on CP335 and in the assay with DFO2036 was “inactive” each time.
Turning to `CCCCCCCCCCCCCCCCCC(=O)OCC(O)CO` (centres undefined), the Potency result in the assay with CP238, in the assay with CP247, with CP250, in the assay with CP252, in the assay on CP256 and in the assay with CP260 was “inactive” in each case. In addition, the Potency result in the assay with CP262, in the assay on CP265, in the assay on CP266, in the assay on CP268, in the assay with CP269 and in the assay with CP286 was “inactive” throughout. The Potency entry in the assay with CP291, with CP297, in the assay with CP305, with CP315, in the assay on CP325 and with CP329 was “inactive” throughout. For the same compound, the Potency entry with DFO2036 is “inactive”.
With `C[C@H]1[C@H](NC(=O)/C(=N/OC(C)(C)C(=O)O)c2csc(N)n2)C(=O)N1S(=O)(=O)O` (stereo in doubt), the Potency entry in the assay with CP238, in the assay on CP247, with CP250, in the assay on CP252, in the assay with CP256 and in the assay on CP260 was “inactive” in each case. Further, the Potency result in the assay with CP262, in the assay with CP265, in the assay with CP266, in the assay on CP268, in the assay on CP269 and with CP286 was “inactive” in each case. In addition, the Potency entry with CP291, in the assay with CP297, in the assay on CP305, with CP315, with CP325 and in the assay on CP329 was “inactive” each time. For the same compound, the Potency result with CP335 and with DFO2036 was “inactive” in each case.
Consider `C[C@]12CCC(=O)C=C1CC[C@H]1[C@@H]3CC[C@](O)(C(=O)CO)[C@@]3(C)C[C@H](O)[C@@]12F`, for which the Potency result with CP238, in the assay on CP247, in the assay with CP250, with CP252, in the assay on CP256 and with CP260 was “inactive” in each case. For the same compound, the Potency entry in the assay on CP262, in the assay on CP265, with CP266, in the assay on CP268, with CP269 and in the assay with CP286 was “inactive” throughout. Further, the Potency result with CP291, in the assay on CP297, with CP305, in the assay on CP315, in the assay on CP325 and in the assay with CP329 was “inactive” throughout. In addition, the Potency entry in the assay on CP335 and in the assay on DFO2036 was “inactive” throughout.
